GRIN3A LBD mod – modulates the human NR3A ligand-binding domain. Tm shift relative to glycine control, % at 25 µM. actives 2.5% (n = 340,000). NR3A LBD differential scanning fluorimetry, Tm shift; 0% = protein alone, 100% = glycine-bound protein;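 active means melting temperature shift of at least 10% of the positive control shift, at one fixed dose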
Rpn11 block – inhibitors of human proteasome Rpn11; human 26S proteasome, Ub4-pepOG fluorescence polarization; 20S core pre-blocked with epoxomicin; inhibition, % at 20 µM; actives 0.59% (n = 360,000);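 active means inhibition at 20 µM, scaled to each plate's controls, above about 33%, limit read from the data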
Target sequence (O00487 whole entry, looked up): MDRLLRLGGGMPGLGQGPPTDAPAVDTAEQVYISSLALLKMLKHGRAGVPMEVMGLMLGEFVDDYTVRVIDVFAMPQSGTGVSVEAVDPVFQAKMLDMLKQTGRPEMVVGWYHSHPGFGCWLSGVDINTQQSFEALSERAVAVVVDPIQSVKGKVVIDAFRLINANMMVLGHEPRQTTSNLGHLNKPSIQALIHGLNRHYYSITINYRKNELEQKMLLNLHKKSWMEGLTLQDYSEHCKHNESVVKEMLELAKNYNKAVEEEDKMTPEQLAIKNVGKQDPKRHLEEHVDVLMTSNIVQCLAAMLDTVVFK
ZTA counter – blocks Epstein-Barr virus ZTA, an EBNA-1 counter-screen. P03206. ZTA-DNA binding, fluorescence polarization. inhibition, % at 11 µM. actives 0.15% (n = 320,000); in the data active means inhibition above about 33%
Target sequence (P03206 whole entry, looked up): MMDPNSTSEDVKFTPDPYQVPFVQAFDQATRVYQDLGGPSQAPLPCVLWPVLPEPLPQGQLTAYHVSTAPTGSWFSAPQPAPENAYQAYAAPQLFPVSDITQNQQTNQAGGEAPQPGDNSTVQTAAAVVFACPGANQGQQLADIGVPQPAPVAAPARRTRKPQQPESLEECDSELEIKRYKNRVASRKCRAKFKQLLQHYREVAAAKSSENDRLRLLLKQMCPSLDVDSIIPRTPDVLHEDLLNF
dFosB act – enhances mouse delta FosB homodimer DNA binding. purified delta FosB, TAMRA-CDK5 oligo fluorescence polarization; percent of positive-control signal above neutral wells. activation, % at 25 µM. actives 0.99% (n = 340,000);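 active means mean activation above about 17%, with every replicate also reaching it, limit read from the data, passing the limit was not always enough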
EBNA-1 inhibitor – blocks EBNA-1 binding to DNA; EBNA-1 DNA binding, fluorescence polarization; inhibition, % at 14.8 µM; actives 0.34% (n = 300,000); in the data active means inhibition above about 28%
TPT1 inh – C. albicans TPT1 enzyme inhibition; recombinant caTPT1, FP RNA substrate dephosphorylation; inhibition, % at 5 µM; actives 0.81% (n = 300,000);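 active means inhibition above the mean of all tested compounds plus 3 SD, set per screening campaign, cut at about 24% in these data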;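 further: plate controls were DMSO alone for no effect and ferristatin control at 100 nM for full effect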
* hit, by the source's call; / = not tested or not shown. Hits are enriched below; roughly 4.5% of the tested compounds scored in any of these assays.

SMILES	GRIN3A LBD mod	Rpn11 block	ZTA counter	dFosB act	EBNA-1 inhibitor	TPT1 inh
Cc1ccc2nc(NC(=O)c3ccc(N4C(=O)CCC4=O)cc3)sc2c1	-9.5	12.1	2.4	1.4	35.0*	15.8
Cc1ccc(C(=O)Nc2ccc(OCc3ccccc3)cc2)s1	14.8*	1.2	19.6	2.6	3.0	-2.6
O=C(/C=C/c1ccc2c(c1)OCO2)NCCS(=O)(=O)N1CCN(c2ccccc2)CC1	/	-2.2	/	/	/	/
COc1ccc(CCNC(=O)Nc2nc(C(N)C3CCCCC3)cs2)cc1OC (stereo unspecified)	/	-0.7	/	/	/	/
COCCOC(=O)c1c(C)oc2ccc(NS(=O)(=O)c3cccs3)cc12	-0.4	-0.3	-14.3	-6.6	-12.7	0.9
Cc1cc(O)c(C(=O)/C=C/c2ccccc2)c(=O)o1	-0.7	21.6	/	-5.6	/	/
CCOC(=O)c1sc(NC(=O)c2sccc2C)cc1C	11.0*	4.0	5.3	2.1	-3.1	0.1
Fc1ccccc1-c1nc(-c2ccc(Cl)cc2)no1	21.4*	-2.6	18.1	6.1	9.7	-0.5
O=C(/C=C/Nc1ccc([N+](=O)[O-])cc1Br)c1cccc2ccccc12	12.8*	/	24.5	-12.5	5.3	2.6
COc1ccc(CC2(C)OC(c3ccncc3)=NN2C(C)=O)cc1 (stereo unspecified)	-0.8	-0.5	-2.4	-3.0	-5.1	1.5
O=C(O)C1Nc2c(C(=O)N3CCOCC3)cccc2C2C=CCC12 (stereo unspecified)	-2.7	-10.9	13.7	-10.4	11.6	-13.8
NC(=O)c1ccsc1NC(=O)c1ccc(S(=O)(=O)N2CCCc3ccccc32)cc1	16.2*	13.4	0.1	9.6	6.2	1.9
COc1ccccc1CNC(=O)C(NS(=O)(=O)c1ccc2c(c1)OCCO2)C(C)C (stereo unspecified)	-2.7	5.2	-5.0	28.2*	0.7	-0.9
O=C(Nc1ccc(NC(=O)c2cccnc2Cl)cc1)c1cccc(Cl)c1	21.9*	0.9	-4.2	9.7	21.6	-0.2
O=C(CSCc1ccc(C(=O)O)cc1)Nc1ccc2ccccc2c1	-0.1	-2.9	0.2	-4.1	3.9	0.2
NS(=O)(=O)c1ccc(NC(=O)C2C3C=CC(C3)C2C(=O)O)cc1 (stereo unspecified)	0.0	5.7	4.8	-9.5	-5.1	-4.1
O=C(CCN1C(=O)/C(=C/c2ccc(F)cc2)SC1=S)NNC(=O)c1ccncc1	0.2	0.0	-0.1	-5.9	-21.3	-0.7
CCOC(=O)C1CCCN(CC(O)COCc2ccccc2OC)C1 (stereo unspecified)	0.9	-4.9	1.1	-1.7	9.9	-2.7
Cc1ccc2[nH]cc(/C=C/c3cc[n+](C)cc3)c2c1	3.5	/	/	2.8	/	/
Cc1ccc(NC(=O)c2ncn(CCCN(CCCn3cnc(C(=O)Nc4ccc(C)c(C)c4)n3)Cc3ccc4[nH]ccc4c3)n2)cc1C	2.5	15.8	/	77.0*	/	/
CC(C)c1c(C(=O)N/N=C/c2cccc(OCc3ccc(F)cc3)c2)nnn1-c1nonc1N	26.9*	0.6	4.4	9.3	-6.3	-2.9
CC(C)CC(=O)NC(=S)Nc1nc(-c2ccc(Cl)cc2)cs1	29.7*	-6.3	-6.5	7.6	3.0	4.7
Cc1c(N(C)C)c(=O)n(-c2ccccc2)n1C	0.1	2.6	2.1	1.0	/	/
CCCCNC(=S)NCC(c1ccccc1)c1c[nH]c2ccccc12 (stereo unspecified)	29.9*	-6.0	-18.1	-11.8	-10.5	1.7
CCOc1ccc(NC(=O)CSc2nnnn2C2CCCC2)cc1	-1.7	1.5	-10.3	1.5	6.5	-1.3
SMILES	GRIN3A LBD mod	Rpn11 block	ZTA counter	dFosB act	EBNA-1 inhibitor	TPT1 inh
O=C(Nc1ccccc1)Nc1ccc2c(c1)CCC2	11.4*	6.4	/	-0.7	/	/
CC(=O)Oc1ccc(S(=O)(=O)c2ccc(OC(C)=O)cc2)cc1	-0.8	-5.0	-2.6	-5.2	5.1	-2.2
CCOc1ccc2nc(NC(=O)c3ccc(OCC4CCCO4)cc3)sc2c1 (stereo unspecified)	19.7*	0.6	3.6	-2.2	-4.1	-1.1
O=C(CSc1nnc(NC(=O)c2cccc(F)c2)s1)NC1CC1	0.9	9.6	-9.5	0.6	-0.8	-1.4
CCc1ccccc1Oc1nc(NC(C)C)nc2ccsc12	/	-11.8	/	/	/	/
O=C(/C=C/c1ccco1)NC(=S)Nc1nc(-c2ccc(Cl)cc2)cs1	129.1*	18.8	10.3	-7.0	7.7	2.8
Cc1c(NS(=O)(=O)c2cc(C(=O)NCc3cccnc3)ccc2Cl)c(=O)n(-c2ccccc2)n1C	2.0	2.2	/	0.4	/	/
CCOc1ccc(C(=O)Nc2ccc(NC(=O)c3cccs3)cc2)cc1[N+](=O)[O-]	28.0*	-4.1	1.3	8.8	3.9	-3.8
O=C(Cc1ccc([N+](=O)[O-])cc1)Oc1ccccc1	1.2	-9.7	/	5.1	/	/
O=C(N/N=C/c1ccc2c(c1)OCO2)c1sc2cccc(Cl)c2c1Cl	24.1*	0.8	10.1	1.5	24.2	-3.3
c1ccc2c3c([nH]c2c1)-c1[nH]ncc1CC3	29.9*	8.2	2.0	-3.9	-5.4	4.7
Cc1cccc(C)c1NC(=O)COC(=O)CCc1c[nH]c2ccccc12	0.3	2.0	-11.2	-1.9	/	/
CCOc1ccc2nc(NC(=O)CSC3=NCCS3)sc2c1	18.4*	1.6	6.6	-0.5	-0.5	1.1
COCCCn1c(=O)c2ccccc2n(CC(=O)NC2CCCC2)c1=O	-0.8	1.4	-0.5	-5.8	-1.2	0.7
COc1ccc(NC(=O)C2(C)CCN2Cc2cccc(OC)c2OC)cc1OC (stereo unspecified)	/	1.6	/	/	/	/
O=C(N/N=C\c1ccc(-c2cccc(Cl)c2)o1)C(=O)NC1CCCC1	23.9*	-4.2	2.7	-3.7	-10.0	1.6
Cc1ccc(C(=O)c2c[nH]c3c(F)cc(F)cc3c2=O)cc1	-1.8	-8.2	3.8	0.6	0.9	-4.7
Cc1ccc(S(=O)(=O)N/N=C/c2cc([N+](=O)[O-])ccc2O)cc1[N+](=O)[O-]	20.9*	-2.5	14.9	2.9	-5.0	6.0
COc1ccc2sc(N(CCCN(C)C)C(=O)c3ccc(C(=O)c4ccccc4)cc3)nc2c1	1.6	-1.8	-15.3	21.7*	-9.1	2.1
COC(=O)c1cc(S(=O)(=O)N2CCCCC2)c[nH]1	3.4	0.4	-32.6	-1.2	-10.3	-2.0
COc1ccc(-n2nc([N+](=O)[O-])c(=NCCc3ccc(OC)c(OC)c3)n2O)cc1	22.9*	4.6	0.2	2.8	9.6	0.7
O=C(COC(=O)c1ccc(Cl)c(S(=O)(=O)N2CCN(c3ccc(F)cc3)CC2)c1)Nc1cccc(Cl)c1	25.3*	0.5	9.2	-2.4	10.3	-2.2
CC(/C=N/NC(=O)c1cccs1)=C\c1ccccc1	-7.2	-11.3	-2.7	-8.6	3.2	-1.1
